According to publication PMC8384837, “Expanding the binding specificity for RNA recognition by a PUF domain”:

Key:
Experiment in all cases: yeast three-hybrid, YBZ-1, SC-Leu-His + 0.5 mM 3-AT, 4 days
Conditions in all cases: tags: N-Gal4 AD-HA kept; label: inside an RPR1-promoter hybrid RNA with tandem MS2 sites; ssRNA
PUM1 PUF domain R4-NNV = PUM1 PUF domain R4-NNV (Homo sapiens, UniProt Q14671 828-1176, H972N;Q975V)
Method in brief: (§1)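 Each repeat of the Pumilio-1 PUF domain was randomized at its three base-contacting residues, and these libraries were co-expressed from a centromeric plasmid with matching RNA elements in strain YBZ-1. After four days on SC-Leu (input) or SC-Leu-His + 0.5 mM 3-AT (selection), the repeat regions were PCR-amplified and Illumina-sequenced. The interaction score compares variant frequency between input and selection as a log change, computed in log2 with a pseudocount of 1 for absent variants.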

PUM1 PUF domain R4-PYC = PUM1 PUF domain R4-PYC (Homo sapiens, UniProt Q14671 828-1176, N971P;H972Y;Q975C)
Method in brief: as §1

PUM1 PUF domain R4-VPG = PUM1 PUF domain R4-VPG (Homo sapiens, UniProt Q14671 828-1176, N971V;H972P;Q975G)
Method in brief: as §1

PUM1 PUF domain R4-GRC = PUM1 PUF domain R4-GRC (Homo sapiens, UniProt Q14671 828-1176, N971G;H972R;Q975C)
Method in brief: as §1

PUM1 PUF domain R8-RWS = PUM1 PUF domain R8-RWS (Homo sapiens, UniProt Q14671 828-1176, N1122R;Y1123W;Q1126S)
Method in brief: as §1

PUM1 PUF domain R3-THF = PUM1 PUF domain R3-THF (Homo sapiens, UniProt Q14671 828-1176, C935T;R936H;Q939F)
Method in brief: as §1

PUM1 PUF domain R8-GHK = PUM1 PUF domain R8-GHK (Homo sapiens, UniProt Q14671 828-1176, N1122G;Y1123H;Q1126K)
Method in brief: as §1

PUM1 PUF domain R5-THV = PUM1 PUF domain R5-THV (Homo sapiens, UniProt Q14671 828-1176, C1007T;R1008H;Q1011V)
Method in brief: as §1

PUM1 PUF domain R5-RQH = PUM1 PUF domain R5-RQH (Homo sapiens, UniProt Q14671 828-1176, C1007R;R1008Q;Q1011H)
Method in brief: as §1

PUM1 PUF domain R3-FRL = PUM1 PUF domain R3-FRL (Homo sapiens, UniProt Q14671 828-1176, C935F;Q939L)
Method in brief: as §1

Sequence of PUM1 PUF domain R4-VPG (Q14671 828-1176 N971V/H972P/Q975G): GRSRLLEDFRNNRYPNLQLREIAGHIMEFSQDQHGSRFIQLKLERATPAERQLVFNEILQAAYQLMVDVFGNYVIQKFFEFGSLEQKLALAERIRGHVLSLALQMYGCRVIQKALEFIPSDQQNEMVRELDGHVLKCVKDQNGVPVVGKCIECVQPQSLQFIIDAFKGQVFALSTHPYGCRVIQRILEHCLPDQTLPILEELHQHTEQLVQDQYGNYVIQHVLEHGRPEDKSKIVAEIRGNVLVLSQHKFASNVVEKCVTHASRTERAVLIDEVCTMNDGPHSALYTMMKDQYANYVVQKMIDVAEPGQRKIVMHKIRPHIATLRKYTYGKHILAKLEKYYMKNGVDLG
Sequence of PUM1 PUF domain R4-GRC (Q14671 828-1176 N971G/H972R/Q975C): as the sequence (Q14671 828-1176 N971V/H972P/Q975G) above, with V144G, P145R, G148C counted along it
Sequence of PUM1 PUF domain R4-NNV (Q14671 828-1176 H972N/Q975V): as the sequence (Q14671 828-1176 N971V/H972P/Q975G) above, with V144N, P145N, G148V counted along it
Sequence of PUM1 PUF domain R4-PYC (Q14671 828-1176 N971P/H972Y/Q975C): as the sequence (Q14671 828-1176 N971V/H972P/Q975G) above, with V144P, P145Y, G148C counted along it
Sequence of PUM1 PUF domain R8-RWS (Q14671 828-1176 N1122R/Y1123W/Q1126S): as the sequence (Q14671 828-1176 N971V/H972P/Q975G) above, with V144N, P145H, G148Q, N295R, Y296W, Q299S counted along it
Sequence of PUM1 PUF domain R3-FRL (Q14671 828-1176 C935F/Q939L): as the sequence (Q14671 828-1176 N971V/H972P/Q975G) above, with C108F, Q112L, V144N, P145H, G148Q counted along it
Sequence of PUM1 PUF domain R3-THF (Q14671 828-1176 C935T/R936H/Q939F): as the sequence (Q14671 828-1176 N971V/H972P/Q975G) above, with C108T, R109H, Q112F, V144N, P145H, G148Q counted along it
Sequence of PUM1 PUF domain R5-RQH (Q14671 828-1176 C1007R/R1008Q/Q1011H): as the sequence (Q14671 828-1176 N971V/H972P/Q975G) above, with V144N, P145H, G148Q, C180R, R181Q, Q184H counted along it
Sequence of PUM1 PUF domain R5-THV (Q14671 828-1176 C1007T/R1008H/Q1011V): as the sequence (Q14671 828-1176 N971V/H972P/Q975G) above, with V144N, P145H, G148Q, C180T, R181H, Q184V counted along it
Sequence of PUM1 PUF domain R8-GHK (Q14671 828-1176 N1122G/Y1123H/Q1126K): as the sequence (Q14671 828-1176 N971V/H972P/Q975G) above, with V144N, P145H, G148Q, N295G, Y296H, Q299K counted along it

## GGCUAGAACUAGUGGAUCCCCCGGCGCCCGGCGGCUCGAGCCCGGGUAAGUGUAUAUAGUCUGCAUGCCGCCGGGCGCCAUGCCUGCAGGUCGACUCUAGAAAACAUG
PUM1 PUF domain R4-NNV
  binding signal: 3.42 log2 enrichment (interaction score)
PUM1 PUF domain R4-PYC
  binding signal: 7.49 log2 enrichment (interaction score)
PUM1 PUF domain R4-VPG
  binding signal: 2.52 log2 enrichment (interaction score)
PUM1 PUF domain R4-GRC
  binding signal: 2.46 log2 enrichment (interaction score)

## GGCUAGAACUAGUGGAUCCCCCGGCGCCCGGCGGCUCGAGCCCGGGUAAGUGUAAAUAGUCUGCAUGCCGCCGGGCGCCAUGCCUGCAGGUCGACUCUAGAAAACAUG
PUM1 PUF domain R8-RWS
  binding signal: 4.8 log2 enrichment (interaction score)
PUM1 PUF domain R3-THF
  binding signal: 3.81 log2 enrichment (interaction score)
PUM1 PUF domain R4-NNV
  binding signal: 1.31 log2 enrichment (interaction score)
PUM1 PUF domain R4-PYC
  binding signal: 7.66 log2 enrichment (interaction score)
PUM1 PUF domain R4-VPG
  binding signal: 3.14 log2 enrichment (interaction score)
PUM1 PUF domain R4-GRC
  binding signal: 4.62 log2 enrichment (interaction score)

## GGCUAGAACUAGUGGAUCCCCCGGCGCCCGGCGGCUCGAGCCCGGGUAAGCGUAAAUAGUCUGCAUGCCGCCGGGCGCCAUGCCUGCAGGUCGACUCUAGAAAACAUG
PUM1 PUF domain R8-GHK
  binding signal: 2.58 log2 enrichment (interaction score)
PUM1 PUF domain R8-RWS
  binding signal: 5.59 log2 enrichment (interaction score)

## GGCUAGAACUAGUGGAUCCCCCGGCGCCCGGCGGCUCGAGCCCGGGUAAGUGUACAUAGUCUGCAUGCCGCCGGGCGCCAUGCCUGCAGGUCGACUCUAGAAAACAUG
PUM1 PUF domain R4-NNV
  binding signal: 2.48 log2 enrichment (interaction score)
PUM1 PUF domain R4-PYC
  binding signal: 6.68 log2 enrichment (interaction score)
PUM1 PUF domain R4-VPG
  binding signal: 2.82 log2 enrichment (interaction score)
PUM1 PUF domain R4-GRC
  binding signal: 0.93 log2 enrichment (interaction score)

## GGCUAGAACUAGUGGAUCCCCCGGCGCCCGGCGGCUCGAGCCCGGGUAAGUGUUAAUAGUCUGCAUGCCGCCGGGCGCCAUGCCUGCAGGUCGACUCUAGAAAACAUG
PUM1 PUF domain R5-THV
  binding signal: 3.33 log2 enrichment (interaction score)

## GGCUAGAACUAGUGGAUCCCCCGGCGCCCGGCGGCUCGAGCCCGGGUAAGUGUCAAUAGUCUGCAUGCCGCCGGGCGCCAUGCCUGCAGGUCGACUCUAGAAAACAUG
PUM1 PUF domain R5-RQH
  binding signal: 3.64 log2 enrichment (interaction score)

## GGCUAGAACUAGUGGAUCCCCCGGCGCCCGGCGGCUCGAGCCCGGGUAAGUGUAAGUAGUCUGCAUGCCGCCGGGCGCCAUGCCUGCAGGUCGACUCUAGAAAACAUG
PUM1 PUF domain R3-FRL
  binding signal: 4.24 log2 enrichment (interaction score)
